{
  "source": "PubChem BioAssay AID1224865",
  "about": "(Sanford-Burnham Center for Chemical Genomics, 2016)",
  "note": "Hit rate of the full screen: of about 360,000 compounds, about 1,100 (0.31%) were called active. This excerpt belongs to a sample that is enriched for actives. A number with no mark means an inactive call. No stated cut-off is given here; in the data, active means activity change above about 30% (passing the limit was not always enough); inactive means the rest.",
  "data": [
    {"molecular_target": "Hepatocyte nuclear factor 4-alpha (Homo sapiens) (UniProt P41235)", "sequence (P41235 whole entry, looked up)": "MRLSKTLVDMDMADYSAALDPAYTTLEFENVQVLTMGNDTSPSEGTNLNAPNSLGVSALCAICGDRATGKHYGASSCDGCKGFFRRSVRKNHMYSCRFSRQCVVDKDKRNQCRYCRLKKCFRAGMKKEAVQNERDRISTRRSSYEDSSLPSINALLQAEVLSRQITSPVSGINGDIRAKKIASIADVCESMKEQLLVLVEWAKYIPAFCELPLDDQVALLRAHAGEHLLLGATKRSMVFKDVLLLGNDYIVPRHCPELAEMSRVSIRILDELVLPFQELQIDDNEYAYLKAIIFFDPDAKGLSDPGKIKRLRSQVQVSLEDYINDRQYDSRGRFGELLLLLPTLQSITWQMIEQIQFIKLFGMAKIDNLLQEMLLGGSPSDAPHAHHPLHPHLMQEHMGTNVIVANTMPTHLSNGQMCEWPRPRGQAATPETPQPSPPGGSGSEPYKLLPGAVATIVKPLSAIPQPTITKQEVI", "assay": "change in binding of human HNF4A to DNA, primary screen, biochemical, fluorescence polarization, FITC-DNA (AID 1224865)", "conditions": "1 h, at 10 µM, hits give high values", "values": [
      {"smiles": "COc1cc(/C=C(\\C#N)c2nc3ccccc3[nH]2)ccc1O", "activity change": "50.5% (active)"},
      {"smiles": "COC(=O)CSc1ccc2nnc(CCNS(=O)(=O)c3ccc(C)cc3)n2n1", "activity change": "-1.91%"},
      {"smiles": "CCCCOC(=O)Nc1nnc(CC(=O)NCc2ccccc2)s1", "activity change": "-1.39%"},
      {"smiles": "CN(C)C(=O)CCC(=O)N1CCCCC1C(=O)Nc1ccc(Oc2ccccc2F)cc1", "note": "(configuration not stated)", "activity change": "1.87%"},
      {"smiles": "Cc1ccn2c(c1)nc(=O)c1cc(S(=O)(=O)N3CCC(C)CC3)ccc12", "activity change": "4.48%"},
      {"smiles": "Cc1c(C(=O)Nc2cccc(Cl)c2)cn2c(nc3ccccc32)c1C#N", "activity change": "0.36%"},
      {"smiles": "NNc1cccc(C=Cc2ccccc2)cc1=O", "activity change": "37.5% (active)"},
      {"smiles": "CC(=O)NC(CC(=O)Nc1nc(-c2ccccc2)c(C(C)=O)s1)c1ccccc1", "note": "(configuration not stated)", "activity change": "0.99%"},
      {"smiles": "CCC(C)N1C(=O)S/C(=C/c2ccc(Sc3nc4ccccc4[nH]3)o2)C1=O", "note": "(configuration not stated)", "activity change": "77.3% (active)"},
      {"smiles": "COc1ccc(CCNS(=O)(=O)c2cn(C)nc2C)cc1", "activity change": "1.38%"},
      {"smiles": "O=C(Cn1nnc(-c2ccc(CN3CCOCC3)cc2)n1)NC1CCCCC1", "activity change": "4.12%"},
      {"smiles": "CCc1ccc(NC(=O)CC2C(=O)NCCN2C(=S)Nc2ccccc2)cc1", "note": "(configuration not stated)", "activity change": "1.59%"},
      {"smiles": "CCOC(=O)c1cccc(NC(=O)c2ccc(F)cc2F)c1", "activity change": "7%"},
      {"smiles": "O=C1CSC(c2cccc(F)c2)N1c1ccc(O)cc1", "note": "(configuration not stated)", "activity change": "1.06%"},
      {"smiles": "O=C(OC(C(=O)NC1CCCC1)c1ccc(F)cc1)c1ccno1", "note": "(configuration not stated)", "activity change": "-0.09%"},
      {"smiles": "CCOC(=O)C1CCCN(C(=O)CSc2nnc3nc(C)cc(C)n23)C1", "note": "(configuration not stated)", "activity change": "-2.41%"},
      {"smiles": "Cc1cccn2c(=O)c(/C=C3\\SC(=S)N(CC(C)C)C3=O)c(NCCCOC(C)C)nc12", "activity change": "82.9% (active)"},
      {"smiles": "CC(C)CC(=O)Nc1ccc(Cc2ccncc2)cc1", "activity change": "1.88%"},
      {"smiles": "COc1cc(/C=N\\NC(=O)c2nonc2N)c(OC)cc1Br", "activity change": "-0.19%"},
      {"smiles": "COc1ccc(Nc2cc(Sc3ccc(OC)cc3)ncn2)cc1", "activity change": "7.05%"},
      {"smiles": "O=C(O)c1ccc(NN=CC2=C(N3CCOCC3)/C(=C/c3ccccc3)CC2)cc1", "activity change": "41.5% (active)"},
      {"smiles": "O=S(=O)(Cc1ccc(Cl)cc1Cl)c1ccc(Cl)cc1", "activity change": "1.8%"},
      {"smiles": "C=CCn1c(SCC(=O)NC(=O)Cc2ccccc2)nc2ccccc2c1=O", "activity change": "1.95%"},
      {"smiles": "Cc1cc(NC(=O)CSc2nccn2-c2ccc([N+](=O)[O-])cc2)no1", "activity change": "35.4% (active)"},
      {"smiles": "COc1ccc2oc(N)nc2c1", "activity change": "0.82%"},
      {"smiles": "Cc1nc2ccccc2nc(=O)c1NNc1ccc([N+](=O)[O-])cc1", "activity change": "71% (active)"},
      {"smiles": "CN1/C(=c2/s/c(=C3/C(=O)N(c4ccccc4)NC3=Nc3ccccc3)n(C)c2=O)C(C)(C)c2ccccc21", "activity change": "66.2% (active)"},
      {"smiles": "C=CC[C@H](CC(=O)N(CCO)Cc1ccccc1)C(=O)N[C@@H](COC(=O)[C@@H](CC=C)Cc1ccc(F)cc1)Cc1ccccc1", "activity change": "2.32%"},
      {"smiles": "Cc1c(N=Nc2ccc(N(C)C)cc2)c(=O)n(-c2ccccc2)n1C", "activity change": "35.5% (active)"},
      {"smiles": "O=C(c1ccc[nH]c1=S)N1CCN(S(=O)(=O)c2ccc(Br)cc2Cl)CC1", "activity change": "0.57%"},
      {"smiles": "Cc1ccccc1OCCC(=O)Nc1c(C)n(C)n(-c2ccccc2)c1=O", "activity change": "-0.09%"},
      {"smiles": "FC(F)Oc1ccc(NC(=S)NCc2ccco2)cc1Cl", "activity change": "8.22%"},
      {"smiles": "CSc1sc(C)cc1C1C(C#N)=C(N)N(c2cccnc2)C2=C1C(=O)CCC2", "note": "(configuration not stated)", "activity change": "-3.92%"},
      {"smiles": "NC(CSC(c1ccccc1)(c1ccccc1)c1ccc(-c2ccccc2)cc1)C(=O)O", "note": "(configuration not stated)", "activity change": "-4.58%"},
      {"smiles": "Cc1oc2nc(SCC(=O)Nc3ccc(S(N)(=O)=O)cc3)nc(NC(=O)c3ccccc3)c2c1C", "activity change": "-0.08%"},
      {"smiles": "COc1cc(NS(=O)(=O)c2ccc(NC(=O)c3ccc(S(=O)(=O)N4CCCCC4)cc3)cc2)ncn1", "activity change": "-0.94%"},
      {"smiles": "COc1cc(/C=C(\\C#N)c2nc3c(s2)CC(C)CC3)ccc1O", "note": "(configuration not stated)", "activity change": "74% (active)"},
      {"smiles": "N#CCCN1CCN(S(=O)(=O)c2ccc(S(=O)(=O)NC3CCCCC3)cc2)CC1", "activity change": "0.96%"},
      {"smiles": "COC(=O)/C(C#N)=C/c1occc1C", "activity change": "-1.39%"},
      {"smiles": "Cc1ccc(CNC(=O)c2cccc3c2C(=O)c2ccc(N4CCC(C)CC4)cc2S3(=O)=O)cc1", "activity change": "45.8% (active)"},
      {"smiles": "COc1ccc(CN2CCCCC2C)cc1OC", "note": "(configuration not stated)", "activity change": "-0.13%"},
      {"smiles": "Clc1cccc(Cc2c(-c3cccc(Cl)c3)nc3ccc(Cl)cn23)c1", "activity change": "8.89%"},
      {"smiles": "O=C(Nc1ccc(Br)cc1)c1cc(S(=O)(=O)Nc2ccccn2)ccc1Cl", "activity change": "0.97%"},
      {"smiles": "CCCNC(=O)c1cc(C2CCCCN2S(=O)(=O)c2cn(C)cn2)on1", "note": "(configuration not stated)", "activity change": "-2.31%"},
      {"smiles": "CCOc1ccc(C(=O)Nc2cccc(-c3ccc4nncn4n3)c2)cc1", "activity change": "-0.86%"},
      {"smiles": "CN(CC(=O)Nc1cccc(F)c1)C(=O)CC1CCCC1", "activity change": "-0.01%"},
      {"smiles": "CCN1/C(=C\\c2ccc3ccccc3[n+]2CC)Sc2cc(C)ccc21", "activity change": "81.5% (active)"},
      {"smiles": "O=C(COC(=O)/C=C/c1ccc(S(=O)(=O)N2CCCCCC2)cc1)NCc1ccccc1Cl", "activity change": "-2.22%"},
      {"smiles": "COc1cc(O)c2c(=O)c3c(O)c(O)ccc3oc2c1OC", "activity change": "3.57%"},
      {"smiles": "COC(=O)c1c(NC(=O)CN2CCN(S(=O)(=O)c3ccccc3[N+](=O)[O-])CC2)sc2c1CCC(C)C2", "note": "(configuration not stated)", "activity change": "0.7%"},
      {"smiles": "CCCCSCCCNC(=O)C1CCC(CNS(=O)(=O)c2ccc(NC(C)=O)cc2)CC1", "note": "(configuration not stated)", "activity change": "2.47%"},
      {"smiles": "COCCCn1c(=O)/c(=C/c2ccccc2OC(C)C)s/c1=C(\\C#N)C(=O)Nc1ccc(C(=O)O)cc1", "activity change": "21.5%"},
      {"smiles": "O=C(O)c1ccc(N/N=C/c2ccc3ncccc3c2)cc1", "activity change": "-1.15%"},
      {"smiles": "O=S(=O)(Cc1ccccc1)c1nc2ccccc2n1Cc1ccccn1", "activity change": "-0.31%"},
      {"smiles": "N[C@@H](Cc1ccccc1)C(=O)N1CCOCC1", "activity change": "2.36%"},
      {"smiles": "COc1cccc(NS(=O)(=O)c2ccc3[nH]cc(C(=O)NCCCOC(C)C)c(=O)c3c2)c1", "activity change": "0.82%"},
      {"smiles": "O=C(COC(=O)c1ccc(F)c(S(=O)(=O)N2CCOCC2)c1)NCc1ccc2c(c1)OCO2", "activity change": "2.9%"},
      {"smiles": "CCOC(=O)/C(C#N)=C\\c1c(C)cc(C)c(COC(C)=O)c1C", "activity change": "2.55%"},
      {"smiles": "C#CCOCCOCCOCCNc1nc(N2CCN(C(=O)[C@H](CO)n3cc([C@@H](N)C(C)C)nn3)CC2)nc(N2CCN(C(=O)[C@H](CCC(=O)O)n3cc([C@@H](N)[C@H](C)CC)nn3)CC2)n1", "activity change": "-0.8%"},
      {"smiles": "C/C(=N/Nc1nc(-c2ccccc2)c(CC(=O)O)s1)c1ccccc1", "activity change": "48.6% (active)"},
      {"smiles": "Cc1c(C=O)n(C)n(-c2ccccc2)c1=O", "activity change": "1.77%"},
      {"smiles": "Cc1nc(SCC(=O)N2CCc3ccccc3C2)c2c(C)c(C)sc2n1", "activity change": "-0.31%"},
      {"smiles": "COc1cccc(-c2nc3nc(C)cc(C)n3c2NC2CCCCC2)c1", "activity change": "3.94%"},
      {"smiles": "COc1ccc(C2COC(=O)C2=N)c(NC(=O)c2ccccc2)c1", "note": "(configuration not stated)", "activity change": "-5.12%"},
      {"smiles": "C=CCn1c(SCc2cccc(F)c2)nc2cc(C(=O)N3CCC(C(N)=O)CC3)ccc2c1=O", "activity change": "2.05%"},
      {"smiles": "O=C(COC(=O)/C=C/c1cccc(Cl)c1)NCCc1ccccc1", "activity change": "1.96%"},
      {"smiles": "CCOc1ccc(Oc2nc(C)cc(OC)n2)nn1", "activity change": "0.35%"},
      {"smiles": "CC(C)c1ccc(-c2nn[nH]n2)cc1", "activity change": "-1.88%"},
      {"smiles": "COc1cc(C=NC2CCCCC2)ccc1O", "activity change": "1.88%"},
      {"smiles": "CCOc1ccc(-c2nc(C)sc2CC(=O)O)cc1", "activity change": "1.37%"},
      {"smiles": "O=[N+]([O-])c1ccc(COc2ccccc2CN2CCOCC2)cc1", "activity change": "4.14%"},
      {"smiles": "O=C(NN1C(=O)C2C3C=CC(C3)C2C1=O)c1ccco1", "note": "(configuration not stated)", "activity change": "1.06%"}
    ]}
  ]
}
